# Only some compounds are listed: those with a hit (about 2.4% of all), similar ones and a draw of the others.
# Tau fil binding – binds recombinant human tau filaments | P10636 | recombinant tau filaments, thioflavin S fluorescence, 15 h; filaments grown with octadecylsulfate alongside compound | Potency, µM (highest dose often 57.1 µM), for the others: at the top dose activity change, negative = inhibition | 71,000 tested, 2% active;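 also: % is scaled to controls: 0 for no effect and ±100 for the full control effect; actives lower thioflavin S fluorescence by blocking filaments or displacing dye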
#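 Assay mix: 1 uM His-tagged tau, 30 uM sodium octadecylsulfate, thioflavine S dye in HEPES/NaCl/DTT buffer. Compound is added prior to the inducer. Fluorescence after 15 h at 37 C.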
# 15-hLO-2 inh – inhibitors of human 15-lipoxygenase 2 (ALOX15B). purified 15hLO-2, xylenol orange hydroperoxide absorbance. Potency, µM (series often up to 57.1 µM), without a hit: top-dose activity change, negative = inhibition, actives largely listed as inhibitors. 110,000 tested, 0.56% active. AID 881; also: % is scaled to controls: 0 for no effect and ±100 for the full control effect; nearly all actives have a fitted effect of over 60% in size
#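 Screening format was qHTS against 50 nM purified 15hLO-2 in Hepes pH 7.5 with detergent. Activity follows hydroperoxide formation from 45 uM arachidonic acid, measured as 573:405 nm absorbance ratio of the ferric-xylenol orange complex.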
# Casp7 inh – caspase-7 (human) inhibition, allosteric or competitive | recombinant caspase-7, Ac-DEVD-AFC fluorescence rate | Potency, µM (highest dose often 57.5 µM), inactives show at the highest dose activity change, negative = inhibition, usual class: inhibitors | P55210 | 75,000 tested, 0.02% active; active = well fitted inhibition curve with a large enough effect in the main read-out, with a control signal flat, not every such curve was filed as active; inconclusive = small, poorly fitted or top-dose-only effect, or a change in a side signal; also: % of control where 0% means no effect
# 15-hLO inh – 15-hLO (ALOX15) enzyme inhibition; 74,000 tested, 1.4% active; purified 15hLO-1, xylenol orange hydroperoxide absorbance; Potency, µM (doses to about 57.1 µM), for inactives: top-dose activity change, negative = inhibition, usual class: inhibitors; P16050; also: % is scaled to controls: 0 for no effect and ±100 for the full control effect; nearly all actives have a fitted effect of over 55% in size
#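 Quantitative HTS in 25 mM Hepes pH 7.5 containing 0.01% Triton X-100: human 15hLO-1 at 40 nM, arachidonic acid at 50 uM, 6 min turnover. Product quantified via ferrous oxidation/xylenol orange, 573:405 nm absorbance ratio.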
# Hsp90 Hop PPI – changes Hsp90-Hop TPR2A binding signal, up or down; 71,000 tested, 0.44% active; AlphaScreen TPR2A-His6 binding biotin-Hsp90 C-terminal peptide; Potency, µM (top dose mostly 57 µM), for the others: at the top dose activity change, negative = inhibition; active = well fitted curve in either direction with a large enough effect; inconclusive = small, poorly fitted or top-dose-only effect, or another doubt; also: % is scaled to controls: 0 for no effect and ±100 for the full control effect
# Caspase-1 inhib – caspase-1 (human) inhibition, allosteric or competitive. P29466. Caspase-1 enzyme, Ac-WEHD-AFC fluorogenic rate. Potency, µM (series often up to 57.5 µM), for the others: at the top dose activity change, negative = inhibition, usual class: inhibitors. 75,000 tested, 0.03% active;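 also: plate controls were vehicle for no effect and no substrate for full effect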
# An asterisk follows results filed as active; u = inconclusive; x = no result given; ! = a repeat was not active; [ ] = another dose, or the depositor's remark. Unless noted, calls follow the shape of the dose curve; as a rule, active = well fitted curve in the direction sought with a large enough effect; inconclusive = small, poorly fitted or top-dose-only effect, or another doubt; inactive = no such curve, though single readings can be large; an effect the other way counts as inactive or inconclusive. Potency is read from the fitted curve at half-maximal effect.
SMILES,Tau fil binding,15-hLO-2 inh,Casp7 inh,15-hLO inh,Hsp90 Hop PPI,Caspase-1 inhib
CCOc1ccc(-n2c(SCC(N)=O)nc3c([nH]c4ccccc43)c2=O)cc1,10.4%,1.4%,-2.0%,-6.9%,-4.0%,-2.3%
Fc1ccccc1N1CCN(c2ncnc3[nH]ncc23)CC1,0.6%,10.5%,1.7%,28.8%,-3.3%,4.8%
CCCC[C@H](CC)CN=C(N)NC(N)=NCCCCCCN=C(N)NC(N)=NC[C@@H](CC)CCCC,168.4%[25.6 µM],40.7%[25.6 µM],-8.1%[25.7 µM],-4.9%[25.6 µM],-3.9%[26 µM],-1.0%[25.7 µM]
CC1=C(C(=O)OCc2ccccc2)C(c2ccc(C3CCCCC3)cc2)NC(=O)N1CCCCCC(=O)O (stereo not drawn),3.2%,25.1µM*,-18.8%,-29.7%,-3.2%,-6.8%
O=C(C1CCCN1S(=O)(=O)c1cccc2cccnc12)N1CCc2ccccc2C1 (stereo not drawn),25.9%,1.0%,-1.0%,25.1µM*,-5.0%[2.3 µM],-4.9%
O=C(CN1C(=O)COc2ccccc21)N1CCc2ccccc21,10.8%,-1.1%,0.7%,-2.4%,0.5%,-0.5%
CC1(C)CC(NC(=O)c2ccccc2Cl)CC(C)(C)N1,-9.4%,7.3%,1.6%,7.2%,-0.5%,-1.8%
O=c1cc(-c2ccccc2)oc2cc(O)cc(O)c12,-18.7%[25.6 µM],-7.4%,-2.8%,-12.7%[25.6 µM],-6.1%[26 µM],1.5%
O=C(c1cc(-c2ccccc2O)on1)N1CCc2ccccc2C1,170.7%,-8.0%,-8.2%,-26.2%,2.2%,-3.0%
Oc1c(CN2CCc3ccccc3C2)cc(Cl)c2cccnc12,92.4%,15.4%,-3.1%,32.9%,-20.2%[2.3 µM],-5.6%
COC(=O)c1cn(CCOc2ccccc2)c2ccccc12,-7.9%,10.4%,-2.0%,-3.0%,25.1µM*,-3.4%
CCOC(=O)N1CCN(c2cc(NCCC(=O)O)c3c4c(onc24)-c2ccccc2C3=O)CC1,12.6µM*,-21.0%,-11.5%,-5.4%,u,u
CCCn1c(-c2ccc(F)cc2)nc2c(NCC(C)(C)CN(C)C)nc(C)nc21,-7.8%,48.1%,-2.2%,12.6µM*,-4.8%,-7.2%
CCC(C)C1NC(=O)C(CCNCS(=O)(=O)O)NC(=O)C(NC(=O)C(CCNCS(=O)(=O)O)NC(=O)C(NC(=O)C(CCNCS(=O)(=O)O)NC(=O)CCCCC(C)C)C(C)O)CCNC(=O)C(C(C)O)NC(=O)C(CCNCS(=O)(=O)O)NC(=O)C(CCNCS(=O)(=O)O)NC(=O)C(C(C)CC)NC1=O (stereo not drawn),x,3.98µM*,-5.1%,3.16µM*,x,-9.6%
O=C(CN(C1CCCCC1)S(=O)(=O)c1ccc(Cl)cc1)NCCCO,-2.9%,-2.6%,1.0%,1.4%,-1.0%,1.9%
CC(=O)Oc1cc(-c2coc3cc(OC(C)=O)c(OC(C)=O)c(OC(C)=O)c3c2=O)cc(OC(C)=O)c1OC(C)=O,x,36.2%,-7.0%,15.8µM*,x,2.0%
CC(=O)c1ccc2c3c(ccc(O)c13)CC2,3.98µM*,-29.9%,-0.9%,u,u,-2.3%
COC(=O)c1ccccc1NC(=O)C1CC(=O)N(c2ccccc2)C1 (stereo not drawn),15.1%,3.9%[2.29 µM],-2.9%,3.3%,2.2%,-2.0%
COc1ccc2sc3ccccc3c(=O)c2c1,x,-5.0%,x,x,x,x
N#C/C(=C\c1ccc[nH]1)Sc1nc2ccccc2s1,-27.2%,-6.5%,0.5%,15.8µM*,-26.8%,-11.3%
O=C(c1cc2nc(-c3ccco3)cc(C(F)(F)F)n2n1)N1CCCc2ccccc21,-23.9%,-22.5%,-2.5%,0.8%,-3.6%,-3.8%
Cc1nc(NCCO)c2nc(-c3ccccc3)n(CCN(C)C)c2n1,-11.6%,26.1%,-0.9%,31.6µM*,-5.0%,-0.2%
COc1ccc2c(=O)c3c(=O)n(Cc4ccco4)c(C(C)C)nc3oc2c1,-25.5%,x,-0.2%,-5.4%,-5.4%,1.4%
COc1ccc2c(=O)c3c(=O)n(Cc4ccco4)c(-c4ccc(C)cc4)nc3oc2c1,10µM*,u,-6.9%,-20.5%,-4.3%,-2.9%
O=c1cc(-c2ccc(O)cc2)oc2cc(O)cc(O)c12,60.5%,-6.6%,-0.3%,5.01µM*!,-0.2%,-1.0%
SMILES,Tau fil binding,15-hLO-2 inh,Casp7 inh,15-hLO inh,Hsp90 Hop PPI,Caspase-1 inhib
O=C1c2ccccc2NC(c2ccncc2)N1c1ccccn1 (stereo not drawn),9.6%,13.3%,u,10.9%,-0.2%,x
Cc1nc(N2CCOCC2)c2nc(-c3ccccc3)n(CCN(C)C)c2n1,-2.2%,31.0%,0.5%,12.6µM*,-2.1%,-0.9%
Cc1cc(=O)[nH]c(SCC(=O)Nc2ccc(S(=O)(=O)N3CCCCC3)cc2)n1,4.9%,-5.0%,1.9%,-0.8%,-1.1%,-0.8%
Cc1nc2ccc(Cl)cc2nc(C)/c1=N\O,12.6µM*,-19.5%,-9.5%,-16.9%,-18.7%,-11.8%
O=C(NC1CCCCCCC1)c1ccccc1O,x,6.1%,x,x,x,x
O=C(/C=C\c1ccccc1)c1ccccc1O,x,x,1.1%[11.5 µM],9.4%[11.4 µM],x,-1.2%[11.5 µM]
O=C(OC1CCCCC1)c1ccc2c(c1)C1C=CCC1C(C(=O)O)N2 (stereo not drawn),0.631µM*,u,u,25.1µM*,u,-17.4%
CCc1nn2cc(-c3ccccc3)nc2s1,-3.4%,5.8%,-0.4%,10µM*,3.9%,-2.0%
NCCOB(c1ccccc1)c1ccccc1,24.7%,20µM*,-1.3%,0.631µM*,1.6%,2.0%
N#Cc1c(NCCCO)nc(NCc2ccccc2)c2c1CCN(Cc1ccccc1)C2,177.0%,34.6%,u,5.01µM*,-21.4%,x
Cc1cc2cc(CNC(=O)Nc3ccccc3)ccc2n1C,20µM*,x,-2.6%,-28.6%,u,-5.4%
COc1ccc(Cn2nnnc2C(c2ccccc2)N2CCN(C3CCCC3)CC2)cc1 (stereo not drawn),-7.6%,49.7%,-1.6%,12.4%,0.8%,0.1%
Cc1cc(C)n2nc(SCc3ncc(-c4ccccc4)o3)nc2n1,6.7%,-3.2%,-0.5%,-12.4%,-2.8%,-0.2%
O=C(NC1CCCC1)c1cnn2c(C(F)(F)F)cc(-c3ccco3)nc12,u,-20.2%,u,u,-5.0%,x
CCCCNC(=O)CSc1nc2ccc(N3CCOCC3)cc2c(=O)n1CCc1ccccc1,-28.2%,x,-25.8%,25.1µM*,-0.4%,u
CCOC(=O)N1CCC(NC(=O)C(NC(=O)C2CCCCC2)C(C)C)CC1 (stereo not drawn),3.9%,2.3%,2.9%,9.4%,-4.1%,1.1%
CCCC/C(O)=C1\C(=O)CC(C)(C)CC1=Nc1ccccc1OC,x,-7.5%,x,x,x,x
c1ccc(-c2cnc(CSc3ncnc4sccc34)o2)cc1,-13.0%,x,2.2%,15.8µM*,4.7%,5.3%
